Measurements as given in PubChem BioAssay AID1272365 (Small Molecule Screening Facility, UW Madison, 2020).
Values joined by “and” are separate entries in the source; they are usually repeats but may differ in a detail not shown here. Equal values may be shown once. About 2,600 (0.6%) of roughly 430,000 compounds were called active. Cut-off read from the data, not from the text of the source: active = inhibition mostly above about 37% (no sharp cut-off); inactive = mostly below about 20%. The entries come from a sample that favours actives as a whole.

The compounds below were run on PriA–SSB C-terminal tail interaction (Klebsiella pneumoniae) (assay: blocks PriA binding to SSB C-terminal tail, primary screen, biochemical, AlphaScreen (AID 1272365;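 note: plate controls were negative control peptide for no effect and reference peptide for full effect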)). Details: AlphaScreen SSBct-PriA binding, biotinylated peptide; at 33 µM, stronger effect = higher value.

Row | Compound | inhibition
1 | Cc1cc(-c2csc(Nc3ccccn3)n2)c(C)o1 | 2% (inactive)
2 | Cc1ccc(OCc2nc(C#N)c(N3CCCC3)o2)cc1 | -11.1% (inactive)
3 | CC(=O)Nc1ccc(C=NNC(=O)c2cccc(S(=O)(=O)N3CCOCC3)c2)cc1 | -5.31% (inactive)
4 | O=C(NCCc1ccccc1)c1csc(Nc2ccccc2)n1 | 7% (inactive)
5 | CC1(C)N=C(SCC(=O)Nc2ccc(Br)cc2)C(c2ccccc2)=N1 | -5% (inactive)
6 | Cc1cc(C)c2nc(N(CCCn3ccnc3)C(=O)c3ccco3)sc2c1 | 95.7% (active)
7 | Cc1c(C(=O)O)cccc1-c1ccc(C=NNc2ccc(Br)cc2)o1 | 0.6% (inactive)
8 | O=[N+]([O-])c1ccccc1Nc1ccc(O)cc1 | 46.7% (active)
9 | Cc1cc(C)c(S(=O)(=O)Nc2ccc3c(c2)CCCN3C(=O)c2ccco2)c(C)c1 | 0% (inactive)
10 | COc1ccc(-c2ccc(CCC(=O)O)n2NC(=O)c2ccc(C(C)(C)C)cc2)cc1 | -5.78% (inactive)
11 | Cc1ccc(Cl)cc1-n1ccn(CC#N)c(=O)c1=O | -5% (inactive)
12 | Cc1nnc(NC(=O)CSc2nnc(-c3ccccc3C)o2)s1 | 11% (inactive)
13 | N#CC1=C(N)Oc2c(ccc3cccnc23)C1c1ccncc1 (stereo not drawn) | 65.3% (active)
14 | COc1ccc(-c2nnc(NC(=O)c3ccc(SC)cc3)o2)cc1 | -3% (inactive)
15 | O=C(COc1ccccc1)N1CCN(c2ccc(-c3ccco3)nn2)CC1 | -12% (inactive)
16 | O=c1oc2ccccc2cc1-c1nc(-c2ccncc2)n[nH]1 | 0% (inactive)
17 | CCOC(=O)c1ccc(NC(=O)CSc2nnc(-c3cccs3)n2-n2cccc2)cc1 | 0% (inactive)
18 | Cc1cc(C)c2c(n1)nn1c(NCc3ccc(Cl)cc3Cl)cc(C)nc21 | -9% (inactive)
19 | COc1ccc(N2CCN(c3ccc([N+](=O)[O-])nc3)CC2)cc1 | 3.99% (inactive)
20 | CCCNS(=O)(=O)c1ccc2c(c1)CCCN2C(C)=O | -6.74% (inactive)
21 | CS(=O)(=O)N1CCC(CNC(=O)c2nc3ccccc3s2)CC1 | -21% (inactive)
22 | Cc1cc(C)n(-c2nc(N)cc(=O)[nH]2)n1 | 73% (active)
23 | CCOC(=O)c1ccc(NNC(C)=O)c([N+](=O)[O-])c1 | 3.85% (inactive)
24 | c1ccc(-c2ccc(-c3csc4ncnc(N5CCCCCC5)c34)cc2)cc1 | -3% (inactive)

Row | Compound | inhibition
25 | COc1ccc(S(=O)(=O)NCCn2nc(-c3ccncc3)ccc2=O)cc1F | -6% (inactive)
26 | O=C(NCC(F)(F)F)C1CCN(c2cc(-n3cncn3)ncn2)CC1 | 4% (inactive)
27 | CCOC(=O)c1c(NC(=O)CSc2nnc(Cc3csc(N)n3)n2C)sc(C)c1C | -7% (inactive) and 53.5% (active)
28 | Cc1nc2ccccc2c(=O)n1-c1ccc(F)c(NC(=O)c2ccccc2Cl)c1 | 3% (inactive)
29 | Cc1cccc(OCCNC(=S)NC(=O)c2cccnc2)c1 | 1.76% (inactive)
30 | NS(=O)(=O)c1ccc(NC(=O)c2cn(Cc3cccc(F)c3)nc2OCc2cccc(F)c2)cc1 | -16% (inactive)
31 | Cc1ccccc1-n1c(O)c(C=CC=Nc2ccccc2)c(=O)[nH]c1=O | 4.92% (inactive)
32 | CCn1cc(NC(=O)N2CCc3ccccc32)c2ccccc21 | 40% (active)
33 | CCOC(=O)CSc1nc2cc(OC)c(OC)cc2c2nc(CCn3nc(C)cc3C)nn12 | 3% (inactive)
34 | COc1ccc(C(=O)CC(SCCO)c2ccc(F)cc2)cc1OC (stereo not drawn) | -1% (inactive)
35 | COC[C@@](C)(O)CNS(=O)(=O)c1ccccc1OC | -2% (inactive)
36 | Cc1ccc(NC(=O)C2CCCN2S(=O)(=O)c2cccc3cccnc23)c(C)c1 (stereo not drawn) | -5.79% (inactive)
37 | CC(=O)Nc1ccc(N2C(=O)c3cccc4cccc(c34)C2=O)cc1 | 5% (inactive)
38 | Cc1cccc(-n2cnc(C(=O)NNC(=S)Nc3ccccc3)c2)n1 | 66.5% (active)
39 | COc1ccc(NC(=O)Nc2nnc(SCC(=O)Nc3cccc([N+](=O)[O-])c3)s2)cc1 | -16% (inactive)
40 | COc1ccc(C=Nc2cccc3ncccc23)cc1 | 86.5% (active)
41 | c1ccc(-c2nc(-c3cnccn3)n[nH]2)nc1 | 125% (active)
42 | N#CCSc1ncc(-c2ccc(Br)cc2)n1-c1ccc(F)cc1 | 7% (inactive)
43 | O=C(COC(=O)c1cccc(I)c1)c1ccc(-n2nncc2-c2ccccc2)cc1 | -4% (inactive)
44 | O=S(=O)(Cc1ccccc1)NCC1CCN(c2cnccn2)CC1 | -1% (inactive)
45 | CCOCC(=O)NCc1ccc2c(c1)cc(C)n2C | 0.95% (inactive)
46 | Cc1ccc(-c2cc3c(=O)n(CC(=O)Nc4ccc5c(c4)OCO5)ncn3n2)cc1C | -17% (inactive)
47 | Cc1cc(=O)[nH]c(-n2ncc(C(=O)Nc3ccc(OC(F)(F)F)cc3)c2C)n1 | -10% (inactive)
48 | CCOC(=O)CSc1ncc(-c2ccc(OC)cc2)n1-c1ccccc1C | 53% (active)

Row | Compound | inhibition
49 | CCOc1cc(C=NNC(=O)c2cccc(S(=O)(=O)N3CCOCC3)c2)ccc1OCC(=O)N(C)C | -12.5% (inactive)
50 | N#Cc1nc(-c2cccc3ccccc23)oc1N | -28.7% (inactive)
51 | O=C(c1cc(Cl)cc(Cl)c1)N1CCC(=O)N(C(COCc2ccccc2)Cc2ccccc2)CC1 (stereo not drawn) | 44.6% (active)
52 | NS(=O)(=O)c1ccc(CCNC(=O)C(=O)Nc2nc3ccccc3s2)cc1 | -20% (inactive)
53 | Cc1cc(C(=O)OCC(=O)NCc2ccco2)c(C)n1-c1ccccc1 | -5.93% (inactive)
54 | Cc1nc(N2CCCC2)nc(C)c1NC(=O)c1cccc(Cl)c1 | -6% (inactive)
55 | CCOc1ccc(C(=O)NCCNC(=O)c2ccc(NC(C)=O)cc2)cc1OCC | -15% (inactive)
56 | O=C(c1ccc(=O)[nH]n1)N1CCCC(Cc2nc(-c3ccsc3)no2)C1 (stereo not drawn) | -8% (inactive)
57 | CC(C)(C)NC(=O)COC(=O)c1cc(Cl)ccc1[N+](=O)[O-] | 6.97% (inactive)
58 | CN1C(=O)C(C)(C)COc2ccc(NC(=O)c3ccc(Cl)cc3)cc21 | 18% (inactive)
59 | O=C(NCc1ccc2c(c1)OCO2)c1csc(Nc2ccccc2)n1 | 0% (active)
60 | COC(=O)C1CCN(C(=O)CCc2csc3nc(-c4ccc(OC)cc4)cn23)CC1 | -11% (inactive)
61 | CCCCOc1ccc(C(=O)Nc2ccc3c(c2)C(=O)N(C)C3=O)cc1 | -4% (inactive)
62 | O=C1C(=O)N(CN2CCN(C(c3ccccc3)c3ccccc3)CC2)c2ccccc21 | -1% (inactive)
63 | Oc1c(CN2CCOCC2)ccc(CN2CCOCC2)c1O | -7.99% (inactive)
64 | COc1ccc(/C=N\N=C2\NC(=O)C(CC(=O)NC(N)=O)S2)c(C(=O)O)c1OC (stereo not drawn) | -10% (inactive)
65 | COc1ccc(NC(=O)Cn2ncn3nc(-c4ccc(F)cc4)cc3c2=O)cc1Cl | 6% (inactive)
66 | Cc1cccc(-n2cc(-c3ccccc3)c3c(Nc4ccc(Oc5ccc(Cl)cc5)cc4)ncnc32)c1 | -17% (inactive)
67 | c1ccc(-c2nc3ccc4ncccc4c3nc2-c2ccccc2)cc1 | -12% (inactive)
68 | c1ccc(-c2ccc(N3CCNCC3)nn2)nc1 | 100% (active)
69 | CCOC(=O)CSc1nnc(CNC(=O)Cc2ccccc2)n1-c1ccccc1OC | -1.32% (inactive)
70 | O=S(=O)(NCC1(CO)CC1)c1cccc(Cl)c1 | -9% (inactive)
71 | Oc1c(CN2CCCC2)cc(Cl)c2cccnc12 | 103% (inactive)
72 | CSc1cccc(-c2nnc(NC(=O)c3ccc(Cl)s3)o2)c1 | 11% (inactive) and 4% (inactive)

Row | Compound | inhibition
73 | Cn1c(=O)c2nc(SCC(=O)Nc3ccc(F)c([N+](=O)[O-])c3)n(C)c2n(C)c1=O | -5% (inactive)
74 | Cc1cccc(N=C2NN=C(c3c[nH]c4ccccc34)CS2)c1 | 48.7% (active)
75 | O=C(Nc1ccc(OC(F)(F)F)cc1)C(=O)Nc1ccccc1[N+](=O)[O-] | 4% (inactive)
76 | COc1ccc(-c2cnc(SCC(=O)Nc3nccs3)n2-c2cccc(Cl)c2)cc1 | -6% (inactive)
77 | COc1ccc(OC)c(C(=O)Nc2ccc3nc(N4CCN(C)CC4)sc3c2)c1 | 6% (inactive) and -21% (inactive)
78 | COc1ccc(NC(=O)NCC(c2ccc3c(c2)CCCN3C)N2CCCC2)cc1OC (stereo not drawn) | 25% (inactive)
79 | CC(C)CS(=O)(=O)C1CN(C(=O)c2ccc3nsnc3c2)C1 | -14% (inactive)
80 | CCc1nc2ccccc2c(=O)n1N=Cc1ccc(OC)cc1 | 4.76% (inactive)
81 | Cc1ccc(Cn2cc(C(=O)NN)c(=O)c3ccc(F)cc32)cc1 | -0.06% (inactive)
82 | CS(=O)(=O)c1ccccc1C(=O)N1CCN(c2ccccc2)CC1 | 0% (inactive)
83 | CS(=O)(=O)N1CCCCC1C(=O)Nc1nc(-c2ccccn2)cs1 (stereo not drawn) | 79% (active)
84 | CN1CCCc2cc(CCNC(=O)C(=O)Nc3ccc4c(c3)OCCO4)ccc21 | -11% (inactive)
85 | CCCN1CCCc2cc(CCNC(=O)c3ccco3)ccc21 | 56% (active)
86 | Cc1ccc(NC(=O)Cc2csc(SCC(=O)c3ccc4c(c3)OCO4)n2)cc1F | 0% (inactive)
87 | O=C(CSc1ccc(-c2ccccn2)nn1)Nc1ccccc1 | 90.4% (active)
88 | CCc1ccc(S(=O)(=O)NCC(O)COc2ccc(OC)cc2)cc1 (stereo not drawn) | -7.77% (inactive)
89 | CC(C)n1cnc2c(NCc3ccccc3)cc(OCC3CCN(C)CC3)cc21 | 53.1% (active)
90 | CCN(CC)CCC(c1ccc2c(c1)OCO2)c1c(OC)cc(OC)c2c(-c3ccccc3)cc(=O)oc12 (stereo not drawn) | 24.5% (inactive)
91 | COc1ccc(CCS(=O)(=O)NCC(=O)N2CCOC(c3ccccc3)C2)cc1 (stereo not drawn) | 2% (inactive)
92 | Cn1nc(CNS(=O)(=O)C2CC2)cc1-c1ccco1 | -8% (inactive)
93 | O=C(NCC(c1ccco1)N1CCc2ccccc21)C(=O)Nc1ccccc1[N+](=O)[O-] (stereo not drawn) | 42% (active)
